# High-throughput results as filed in PubChem.
# The list is not random: actives were taken first. Their share in the collection is about 5.8%.
# TRPV1 agonist: HTS Assay for Compounds that Act as Agonists of the Vanilloid Receptor 1; Transient receptor potential cation channel subfamily V member 1 (Homo sapiens), Q8NER1; TRPV1-expressing cells, Fluo-8 calcium influx, agonist mode; activation, % at 8.33 µM; 320,000 tested, 0.19% active; AID 540275, 2011; in the data active = activation above about 80%; inconclusive = between about 30% and that limit; also: 0% is about no effect
#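 TRPV1-expressing cells were cultured overnight at 35.5C and loaded with Fluo-8 calcium dye for 40 to 90 min at room temperature. After a 10 s baseline, compound was added and calcium influx was read kinetically for 3 min (ex 480/em 520 nm).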
# Gal4-VP16 FLuc: VP16 counterscreen qHTS for inhibitors of ROR gamma transcriptional activity; Drosophila S2 Gal4-VP16 UAS-luciferase, luminescence, 20 h; Potency, µM (doses to about 53.6 µM), without a hit: at the highest dose activity, negative = inhibition, hits mostly inhibitors; 310,000 tested, 3.5% active; AID 2546, 2010;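 also: Gal4-VP16 expression switched on by copper sulfate through the metallothionein promoter; potency is read from the fitted curve at half-maximal effect; % is scaled to controls: 0 for no effect and ±100 for the full control effect; nearly all actives have a fitted effect of over 50% in size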
# uPA generation: qHTS for Inhibitors of Cell Surface uPA Generation. cell surface uPA generation assay, qHTS. Potency, µM (highest dose often 38.3 µM), inactives show top-dose activity change, negative = inhibition, actives largely listed as inhibitors. 330,000 tested, 0.31% active. AID 540303, 2011; active = well fitted inhibition curve with a large enough effect; inconclusive = small, poorly fitted or top-dose-only effect; inactive = no such curve, though single readings can be large or run the other way; tested in mouse RAW 264.7 cells; also: potency is read from the fitted curve at half-maximal effect; % is scaled to controls: 0 for no effect and ±100 for the full control effect; nearly all actives have a fitted effect of over 55% in size
# RORgamma inh: qHTS for inhibitors of ROR gamma transcriptional activity | Nuclear receptor ROR-gamma (Mus musculus), P51450 | Drosophila S2 Gal4-RORgamma UAS-luciferase reporter, 20 h | Potency, µM (titrated, usually from 53.6 µM), inactives show at the top dose activity change, negative = inhibition, usual class: inhibitors | 310,000 tested, 5.4% active | AID 2551, 2010; also: potency is read from the fitted curve at half-maximal effect; % is scaled to controls: 0 for no effect and ±100 for the full control effect; nearly all actives have a fitted effect of over 60% in size
# Target sequence (P51450 whole entry, looked up, the tested form may be a part): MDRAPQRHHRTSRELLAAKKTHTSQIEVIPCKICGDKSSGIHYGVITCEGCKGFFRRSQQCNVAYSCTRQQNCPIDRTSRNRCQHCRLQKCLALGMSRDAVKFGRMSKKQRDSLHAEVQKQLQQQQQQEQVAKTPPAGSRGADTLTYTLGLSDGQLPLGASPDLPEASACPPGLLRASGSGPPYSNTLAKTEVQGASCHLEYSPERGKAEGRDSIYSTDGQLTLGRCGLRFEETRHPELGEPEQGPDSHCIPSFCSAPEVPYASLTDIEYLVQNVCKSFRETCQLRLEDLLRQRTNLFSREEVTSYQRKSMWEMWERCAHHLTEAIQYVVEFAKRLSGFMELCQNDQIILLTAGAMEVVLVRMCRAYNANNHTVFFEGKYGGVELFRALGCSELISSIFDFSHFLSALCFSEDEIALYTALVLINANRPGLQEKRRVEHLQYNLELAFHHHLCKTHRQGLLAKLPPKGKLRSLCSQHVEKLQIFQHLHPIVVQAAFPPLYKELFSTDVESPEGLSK
#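 Stable Schneider cell line, Gal4 DNA-binding domain fused to ROR gamma, UAS-luciferase. Cmpd 1 hr RT → CuSO4 700 uM final → 20 hr RT → luciferase reagent 10 min → luminescence.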
# TRPV1 potentiator: HTS Assay for Compounds that Act as Potentiators of the Vanilloid Receptor 1 | TRPV1-expressing cells, Fluo-8 calcium influx, capsaicin EC20 potentiation | Transient receptor potential cation channel subfamily V member 1 (Homo sapiens), Q8NER1 | 320,000 tested, 0.02% active | AID 540277, 2011 | potentiation, % at 8.33 µM; in the data active = potentiation above about 80%; inconclusive = between about 30% and that limit; also: 0% is about no effect
#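 Fluo-8 calcium influx in TRPV1-expressing cells, kinetic read (ex 480/em 520 nm). Compound added and read 3 min for agonist activity, followed by capsaicin at EC20 final and 2 min further read for enhancement.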
# Active calls of the source: *; u = inconclusive; x = not tested or not shown. Unless noted, calls follow the shape of the dose curve; as a rule, active = well fitted curve in the direction sought with a large enough effect; inconclusive = small, poorly fitted or top-dose-only effect, or another doubt; inactive = no such curve, though single readings can be large; an effect the other way counts as inactive or inconclusive.
SMILES,TRPV1 agonist,Gal4-VP16 FLuc,uPA generation,RORgamma inh,TRPV1 potentiator
CCN(CC)c1ccc(CNc2nc3ccccc3n2CCN2CCCCC2)cc1,23.2,u,-16.6%,8.91µM*,-21.6
COc1ccc(/C=N/NC(=O)c2cccnc2)cc1CSc1nc2ccccc2s1,u,20µM*,-10.4%,u,-8.9
Cc1ccc(S(=O)(=O)NCCNC(=O)CN2CCOCC2)cc1,1.2,-7.2%,5.1%,-26.3%,-3.2
Cc1cccc(C(=O)Nc2ccc(C(=O)/C=C/c3ccncc3)cc2)c1,11.6,12.6µM*,-4.2%,u,-28.2
Cc1ccc(C(=O)NC(=S)Nc2ccc(S(=O)(=O)N(C)c3ccccc3)cc2)cc1,-2.8,u,-3.4%,7.08µM*,-21.6
CC(C)OC(=O)CC(=O)CSc1nc2c(cc1C#N)CCC2,4.1,u,-4.4%,u,12.1
CCOc1ccc(CSCCNC(=S)Nc2ccc(OC)cc2)cc1,21.6,7.08µM*,u,2µM*,-8.4
CCc1cc[n+](C2=C([O-])c3ccccc3C(=O)/C2=N\S(=O)(=O)c2cccs2)cc1,1.5,15.8µM*,-19.2%,3.55µM*,u
C/C(Cn1cnc([N+](=O)[O-])n1)=N\NC(=O)c1ccccc1O,26.6,u,3.1%,12.6µM*,-22.9
CC(C)(C)C(=O)NC(=S)NNC(=O)C(c1ccccc1)c1ccccc1,u,11.2µM*,-8.4%,2.82µM*,-7.6
Cc1cc(C)cc(NC(=S)N2CCN(c3ccccn3)CC2)c1,3.8,u,-1.3%,15.8µM*,-0.3
CC(C)c1ccc(NC2CCCN(C(=O)c3cc(C(C)C)[nH]n3)C2)cc1 (stereo unspecified),-3.1,2.6%,-2.6%,7.1%,-49.6
O=C(CSc1nc2ccccc2[nH]1)c1ccc(Cl)s1,2.9,u,-2.8%,28.5%,5.4
O=C(N/N=C/c1ccc(-c2ccccc2)o1)c1ccccc1O,x,0.631µM*,3.7%,u,x
C=CCn1c(CCSCc2ccccc2)n[nH]c1=S,-3.2,u,11.1%,3.98µM*,8.9
COc1ccc2oc(C(=O)OCC(=O)NCc3ccccc3OC)c(C)c2c1,6.9,x,4.2%,x,-3.3
COc1ccc2[nH]cc(CCNc3ncnc4ccc(-c5c(C)noc5C)cc34)c2c1,x,-13.8%,x,-2.8%,x
CC(=O)NNC(=S)NCCc1ccccc1,4.3,-10.2%,-9.0%,11.2µM*,-13.4
CN(CC(=O)Nc1ccc2c(c1)OCCO2)Cc1nc2ccccc2c(=O)[nH]1,0.7,x,5.7%,x,3.5
C=C(C)C1CC=C(C)/C(=N/NC(=O)c2ccc(NC(=O)c3cccc(C)c3)cc2)C1 (stereo unspecified),x,0.9%,6.6%,18.7%,x
COc1ccc(CCNc2nc(-c3cccnc3)nc3ccccc23)cc1OC,86.0*,2.7%,5.3%,5.5%,-18.9
C/C(=N\NC(=O)c1ccco1)c1cccc2ccccc12,-0.3,3.4%,0.3%,14.8%,5.7
N#CC1(NC(=O)COC(=O)/C=C/c2ccc3ccccc3n2)CCCCC1,8.8,-8.5%,-13.4%,40.6%,-13.1
O=C(COc1ccc(S(=O)(=O)N2CCCCC2)cc1)Nc1ccccc1F,28.1,0.5%,1.1%,15.6%,-16.3
CN(Cc1ccco1)c1cc(-c2ccc3c(c2)OCO3)ncn1,x,-18.0%,x,-33.6%,x
Cc1cccc(NC(=O)c2nc[nH]c2C(=O)N[C@@H](C)C(=O)OC(C)(C)C)c1,26.5,7.08µM*,0.9%,3.16µM*,-9.5
C/C(=N\Nc1nc2ccccc2[nH]1)c1ccc(Cl)s1,12.4,2.82µM*,-9.4%,2.24µM*,-0.8
